A number with no mark means an inactive call. Results filed as inconclusive are left out. Activity calls are given as the source filed them. Unless noted, calls follow the shape of the dose curve; as a rule, active = well fitted curve in the direction sought with a large enough effect; inconclusive = small, poorly fitted or top-dose-only effect, or another doubt; inactive = no such curve, though single readings can be large; an effect the other way counts as inactive or inconclusive.
What was measured:
[1] = target: Lysosomal acid glucosylceramidase (Homo sapiens) (UniProt P04062); test: Glucocerebrosidase-p2 (AID 348; in the data active = potency below about 10 µM; also: potency is read from the fitted curve at half-maximal effect); details: purified GBA, blue fluorogenic substrate, 40 min
Outline: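 Compounds titrated from 0.6 nM upwards against 0.2 nM enzyme in pH 5.9 citric acid/KH2PO4, taurocholate, tween-20; blue fluorogenic substrate 80 uM, 40 min room temperature, stopped and read Ex 365/Em 440 for AC50.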

[2] = NFAT Signaling Pathway (AID 444; active = well fitted curve in either direction with a large enough effect, not every such curve was filed as active;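 also: carbachol stimulus at about its EC50 of 1 µM final; % is scaled to controls: 0 for no effect and ±100 for the full control effect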); details: Jurkat NFAT-bla M1, carbachol, beta-lactamase ratio, 5 h; at 7.69 µM (top of the series) unless noted
Outline: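 Jurkat cells carrying an NFAT-driven β-lactamase reporter and co-transfected muscarinic M1 receptor were treated with compound plus carbachol (1 uM final, an EC50 level) for 5 h at 37 °C. CCF4 loading followed for 1 h at RT; 460/530 nm ratio gave %activity.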

[3] = Stat Signaling Pathway (AID 446; active = well fitted curve in either direction with a large enough effect, not every such curve was filed as active;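 also: ME-180 cervical cancer cells given 40 pM IL-6 alongside compound; SIE-controlled beta-lactamase reporter measured as 460/530 nm FRET emission ratio; % is scaled to controls: 0 for no effect and ±100 for the full control effect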); details: ME-180 SIE beta-lactamase reporter, IL-6 stimulated, 5 h; at 7.69 µM (top of the series) unless noted
Outline: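 Reporter line: ME-180 cervical carcinoma, SIE-beta-lactamase. Treatment: compound with 40 pM IL-6, 5 hrs, 37 C, in low-serum OPTI-MEM with 10 mM HEPES pH 7.3. Detection: 460/530 nm fluorescence.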

[4] = target: Glucocorticoid receptor (Homo sapiens) (UniProt P04150); test: GR-GFP Redistribution (AID 450;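 active = compounds whose dose series gives a full or clear partial fitted curve of increased nuclear translocation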; also: potency is read from the fitted curve at half-maximal effect); details: U2OS GR-GFP nuclear translocation, laser cytometry, 2 h
[5] = target: Glucocorticoid receptor (Homo sapiens) (UniProt P04150); test: GR-EFC Redistribution (AID 451; calls by dose curve; also: potency is read from the fitted curve at half-maximal effect); details: CHO-K1 GR-EFC translocation, beta-gal luminescence, 2 h
Outline: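 CHO-K1 cells stably expressing nuclear-localized β-gal enzyme acceptor and GR fused C-terminally to the enzyme donor fragment; ligand-driven nuclear translocation restores β-gal by complementation. Compounds titrated up to 46 uM final, 2 h at 37 °C; luminescence read.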

[6] = target: Mitogen-activated protein kinase 10 (Mus musculus) (UniProt Q61831); test: JNK3 AlphaScreen Assay (AID 530; active = well fitted curve in either direction with a large enough effect, not every such curve was filed as active;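 also: kinase came from lysate of stimulated human HepG2 cells; signal reports phosphorylation of biotinylated GST-cJun 1-79 at Ser73 with 10 µM ATP; % is scaled to controls: 0 for no effect and ±100 for the full control effect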); details: JNK3 lysate, c-Jun phosphorylation; series mostly up to 57.1 µM
Outline: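 JNK3 came from HepG2 lysates pre-activated with IL-1beta and TNF-alpha and phosphorylated biotinylated GST-cJun (1-79) at 10 uM ATP, pH 7.6, room temperature. Compounds were titrated. AlphaScreen signal used anti-phospho-cJun (Ser73) antibody.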

[7] = target: 3',5'-cyclic-AMP phosphodiesterase 4B (Homo sapiens) (UniProt Q07343); test: qHTS Assay for Inhibitors of PDE-IV (AID 607; active = well fitted activation curve with a large enough effect in the main read-out, with a control signal flat, not every such curve was filed as active; also: % of control where 0% means no effect); details: HEK293 ACTOne CNG channel cells, membrane potential fluorescence; series mostly up to 22.9 µM
Outline: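 Cell-based read-out of cAMP via a modified cyclic nucleotide-gated channel and membrane potential dye (535/590 nm) in HEK293 cells expressing PDE4 endogenously. Compounds tested up to 22.9 uM final; 100 uM RO 20-1724 reference.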

[8] = target: Dual specificity protein kinase CLK4 (Homo sapiens) (UniProt Q9HAZ1); test: qHTS Assay for Inhibitors of CDC-like Kinase 4 (Kinase-Glo Assay) (AID 1770); details: recombinant Clk4, Kinase-Glo ATP depletion luminescence; series mostly up to 66.7 µM; also: nearly all actives have a fitted effect of over 65% in size; also: potency is read from the fitted curve at half-maximal effect
Outline: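 Inhibition was judged from remaining ATP, measured by Ultra-Glo luciferase bioluminescence after Clk4 (25 nM) had acted on RS peptide at 1 uM ATP for 4.5 hours, room temperature.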

[9] = target: Dual specificity protein kinase CLK4 (Homo sapiens) (UniProt Q9HAZ1); test: qHTS Assay for Inhibitors of CDC-like Kinase 4 (ADP-Glo Assay) (AID 1771); details: recombinant CLK4, ADP-Glo luminescence; series mostly up to 80 µM; also: nearly all actives have a fitted effect of over 70% in size; also: potency is read from the fitted curve at half-maximal effect
Outline: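 Clk4 (25 nM) was incubated 1 hr at room temperature with 100 uM RS repeat peptide and 1 uM ATP in buffer with 2 mM MgCl2, 0.5 mM EGTA, 2.5 mM DTT. ADP formed was quantified by ADP-Glo luminescence.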

[10] = target: Dual specificity protein kinase CLK4 (Homo sapiens) (UniProt Q9HAZ1); test: qHTS Assay for Inhibitors of CDC-like Kinase 4 (ADP-FP Assay) (AID 1795); details: Transcreener ADP fluorescence polarization; series mostly up to 50 µM; also: nearly all actives have a fitted effect of over 60% in size; also: potency is read from the fitted curve at half-maximal effect
Outline: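 Inhibition of ADP formation by 6.25 nM Clk4 is measured using 1 uM ATP and 100 uM RS repeat peptide over one hour. Produced ADP displaces a fluorescent tracer from antibody, lowering polarization.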

[11] = target: Ubiquitin carboxyl-terminal hydrolase 1 (Homo sapiens) (UniProt O94782); test: Inhibitors of USP1/UAF1: Pilot qHTS (AID 504865); details: purified USP1/UAF1, Ub-rhodamine cleavage fluorescence; series mostly up to 54.9 µM;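 also: rhodamine fluorescence freed from ubiquitin-rhodamine substrate followed over time; top concentration of the series differs between compounds; % is scaled to controls: 0 for no effect and ±100 for the full control effect; nearly all actives have a fitted effect of over 35% in size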
Outline: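 Kinetic fluorescence assay: 1nM USP1/UAF1, 15 min compound preincubation, then 150nM Ub-Rho; 480/540 nm.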

[12] = Primary qHTS for small molecule stabilizers of the endoplasmic reticulum resident proteome: Secreted ER Calcium Modulated Protein (SERCaMP) assay (AID 1508630); details: SH-SY5Y GLuc-SERCaMP (Gaussia luciferase released on ER calcium loss) secretion, thapsigargin, luminescence; series mostly up to 38.4 µM; also: % is scaled to controls: 0 for no effect and ±100 for the full control effect
Outline: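 GLuc-SERCaMP-expressing SH-SY5Y cells, pretreated 16 h with compound, are challenged with thapsigargin to empty ER calcium stores; after 4 h, coelenterazine is added directly to the medium and luminescence is imaged.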

[13] = AP1 Signaling Pathway (AID 357; active = well fitted curve in either direction with a large enough effect, not every such curve was filed as active); details: ME-180 AP-1-bla reporter, EGF-induced, beta-lactamase ratio, 5 h; at 7.69 µM (top of the series) unless noted
Outline: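 In this screen, ME-180 cells in Opti-MEM with 0.5% dialyzed FBS received EC50 EGF and compound titrations for 5 h. AP-1 reporter beta-lactamase was detected via CCF4 ratio, giving AC50 for positive and negative modulators.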

[14] = target: Cytochrome P450 1A2 (Homo sapiens) (UniProt P05177); test: p450-cyp1a2 (AID 410; calls by dose curve; also: potency is read from the fitted curve at half-maximal effect); details: recombinant CYP1A2, luciferin-ME demethylation, luminescence; series mostly up to 57 µM
Outline: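 Human CYP1A2 (20nM) demethylated Luciferin-ME at its Km (100uM) in 100mM KPO4. After 10 min compound preincubation, NADPH regeneration ran the reaction 60 min at room temperature. Luciferin was read by luminescence, normalized to 57 uM furafylline.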

[15] = target: Cytochrome P450 3A4 (Homo sapiens) (UniProt P08684); test: qHTS Assay for Activators of Cytochrome P450 3A4 (AID 885); details: recombinant CYP3A4, Luciferin-PPXE luminescence, 60 min; series mostly up to 57.1 µM; also: nearly all actives have a fitted effect of over 65% in size
Outline: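 Signal was normalized against complete inhibition by 57 uM ketoconazole. The reaction used 20nM CYP3A4 with 25uM Luciferin-PPXE, 10-min compound preincubation and a 60-min NADPH-supported step at RT.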

[16] = target: Cytochrome P450 2C9 (Homo sapiens) (UniProt P11712); test: qHTS Assay for Inhibitors and Substrates of Cytochrome P450 2C9 (AID 883); details: recombinant CYP2C9, luciferin-H luminescence, 60 min; series mostly up to 57.1 µM; also: potency is read from the fitted curve at half-maximal effect; nearly all actives have a fitted effect of over 60% in size
Outline: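 Human CYP2C9 (10nM) hydroxylated Luciferin-H (100uM, at its KM) to luciferin in 25mM KPO4. Compound was preincubated 10 min at 37C, then NADPH regeneration started a 60 min reaction at 37C. Luminescence was read after detection reagent, normalized to 57uM sulphaphenazole.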

[17] = target: Cytochrome P450 3A4 (Homo sapiens) (UniProt P08684); test: qHTS Assay for Inhibitors and Substrates of Cytochrome P450 3A4 (AID 884); details: recombinant CYP3A4, Luciferin-PPXE luminescence; series mostly up to 57.1 µM; also: potency is read from the fitted curve at half-maximal effect; nearly all actives have a fitted effect of over 50% in size
Outline: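 20 nM human CYP3A4 with 25 uM Luciferin-PPXE (at KM) in 200 mM KPO4, preincubated 10 min with compound; NADPH regeneration started a 60 min RT reaction. Luciferin detected by luminescence, normalized to 57 uM ketoconazole as full inhibition.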

[18] = target: Cytochrome P450 2D6 (Homo sapiens) (UniProt P10635); test: qHTS Assay for Inhibitors and Substrates of Cytochrome P450 2D6 (AID 891); details: recombinant CYP2D6, luciferin-ME EGE luminescence; series mostly up to 57.1 µM; also: potency is read from the fitted curve at half-maximal effect; nearly all actives have a fitted effect of over 60% in size
Outline: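 Human CYP2D6 (5 nM) with 30 uM Luciferin-ME EGE (at Km) in 100 mM KPO4, compound preincubated 10 min, then NADPH regeneration system for 60 min at room temperature. Luciferin read by luminescence; normalized to 1.43 uM quinidine.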

[19] = target: Cytochrome P450 2C19 (Homo sapiens) (UniProt P33261); test: qHTS Assay for Inhibitors and Substrates of Cytochrome P450 2C19 (AID 899); details: recombinant CYP2C19, luciferin-H EGE luminescence; series mostly up to 57.1 µM; also: potency is read from the fitted curve at half-maximal effect; nearly all actives have a fitted effect of over 60% in size
Outline: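 Human CYP2C19 (5nM) with Luciferin-H EGE at 10uM (its KM) in 50mM KPO4 was preincubated with compound for 10 min at 37C. NADPH regeneration started a 60 min 37C reaction. Luciferin was read by luminescence, normalized to 57uM ketoconazole.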

[20] = qHTS Assay for Identification of Small Molecule Agonists for Hypoxia Response Element Signaling Pathway (AID 914; active = well fitted activation curve with a large enough effect in the signal ratio, with a control signal flat, not every such curve was filed as active; the % refers to the signal ratio; also: % of control where 0% means no effect); details: ME-180 (cervical carcinoma) HRE-bla reporter, beta-lactamase ratio, CoCl2, 17 h; activation: active compounds read high
Outline: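 Reporter activity (beta-lactamase, CCF4 460nm/530nm ratio) in HRE-bla ME-180 cells is recorded after 17 h compound exposure with EC50 CoCl2 at 37 degrees Celsius. AC50 values come from titration data.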

Sequence of Dual specificity protein kinase CLK4 (Homo sapiens) (Q9HAZ1 whole entry, looked up): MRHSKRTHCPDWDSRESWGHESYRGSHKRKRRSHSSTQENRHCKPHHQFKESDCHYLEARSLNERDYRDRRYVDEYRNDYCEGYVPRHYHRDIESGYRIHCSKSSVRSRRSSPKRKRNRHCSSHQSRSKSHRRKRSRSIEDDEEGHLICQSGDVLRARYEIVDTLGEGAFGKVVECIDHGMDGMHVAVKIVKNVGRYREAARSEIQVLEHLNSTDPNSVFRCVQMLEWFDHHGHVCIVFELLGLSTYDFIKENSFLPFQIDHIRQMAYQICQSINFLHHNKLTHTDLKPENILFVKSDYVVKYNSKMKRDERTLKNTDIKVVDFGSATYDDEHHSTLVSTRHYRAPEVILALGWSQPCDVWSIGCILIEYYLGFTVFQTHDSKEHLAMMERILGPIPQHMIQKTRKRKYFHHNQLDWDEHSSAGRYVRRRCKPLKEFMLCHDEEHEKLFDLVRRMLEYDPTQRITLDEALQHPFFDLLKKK
Sequence of 3',5'-cyclic-AMP phosphodiesterase 4B (Homo sapiens) (Q07343 whole entry, looked up): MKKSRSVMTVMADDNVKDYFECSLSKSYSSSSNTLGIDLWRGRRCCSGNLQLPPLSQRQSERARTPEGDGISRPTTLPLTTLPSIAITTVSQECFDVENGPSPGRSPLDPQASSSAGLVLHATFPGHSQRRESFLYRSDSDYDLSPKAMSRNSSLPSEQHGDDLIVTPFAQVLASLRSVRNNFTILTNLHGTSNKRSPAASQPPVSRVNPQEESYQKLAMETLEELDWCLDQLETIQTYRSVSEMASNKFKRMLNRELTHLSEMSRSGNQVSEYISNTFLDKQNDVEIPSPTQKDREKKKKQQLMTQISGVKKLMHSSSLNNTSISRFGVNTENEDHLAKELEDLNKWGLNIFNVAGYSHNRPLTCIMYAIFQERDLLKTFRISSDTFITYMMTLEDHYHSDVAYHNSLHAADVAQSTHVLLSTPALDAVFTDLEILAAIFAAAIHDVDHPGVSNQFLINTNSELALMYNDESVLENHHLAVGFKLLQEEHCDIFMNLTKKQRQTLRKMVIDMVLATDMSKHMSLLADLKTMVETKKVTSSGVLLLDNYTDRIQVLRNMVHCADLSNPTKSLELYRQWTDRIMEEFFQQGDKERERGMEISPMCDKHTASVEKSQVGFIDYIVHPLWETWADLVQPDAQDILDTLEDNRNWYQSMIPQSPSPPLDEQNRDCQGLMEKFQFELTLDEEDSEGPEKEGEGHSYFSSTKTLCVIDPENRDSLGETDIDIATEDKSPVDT
Sequence of Cytochrome P450 1A2 (Homo sapiens) (P05177 whole entry, looked up): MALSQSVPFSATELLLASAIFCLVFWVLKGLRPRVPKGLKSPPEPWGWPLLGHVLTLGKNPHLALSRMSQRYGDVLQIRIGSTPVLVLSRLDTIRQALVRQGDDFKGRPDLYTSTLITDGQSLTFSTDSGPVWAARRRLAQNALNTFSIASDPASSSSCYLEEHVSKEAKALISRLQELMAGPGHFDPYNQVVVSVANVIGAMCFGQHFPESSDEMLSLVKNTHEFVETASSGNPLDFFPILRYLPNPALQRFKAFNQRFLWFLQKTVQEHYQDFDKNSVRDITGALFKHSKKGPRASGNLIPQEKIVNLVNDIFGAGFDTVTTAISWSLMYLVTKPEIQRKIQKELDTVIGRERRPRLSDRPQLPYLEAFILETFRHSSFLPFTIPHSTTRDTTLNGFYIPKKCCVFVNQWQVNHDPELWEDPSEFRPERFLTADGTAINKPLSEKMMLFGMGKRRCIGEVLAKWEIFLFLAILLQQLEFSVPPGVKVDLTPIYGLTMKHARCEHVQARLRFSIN
Sequence of Ubiquitin carboxyl-terminal hydrolase 1 (Homo sapiens) (O94782 whole entry, looked up): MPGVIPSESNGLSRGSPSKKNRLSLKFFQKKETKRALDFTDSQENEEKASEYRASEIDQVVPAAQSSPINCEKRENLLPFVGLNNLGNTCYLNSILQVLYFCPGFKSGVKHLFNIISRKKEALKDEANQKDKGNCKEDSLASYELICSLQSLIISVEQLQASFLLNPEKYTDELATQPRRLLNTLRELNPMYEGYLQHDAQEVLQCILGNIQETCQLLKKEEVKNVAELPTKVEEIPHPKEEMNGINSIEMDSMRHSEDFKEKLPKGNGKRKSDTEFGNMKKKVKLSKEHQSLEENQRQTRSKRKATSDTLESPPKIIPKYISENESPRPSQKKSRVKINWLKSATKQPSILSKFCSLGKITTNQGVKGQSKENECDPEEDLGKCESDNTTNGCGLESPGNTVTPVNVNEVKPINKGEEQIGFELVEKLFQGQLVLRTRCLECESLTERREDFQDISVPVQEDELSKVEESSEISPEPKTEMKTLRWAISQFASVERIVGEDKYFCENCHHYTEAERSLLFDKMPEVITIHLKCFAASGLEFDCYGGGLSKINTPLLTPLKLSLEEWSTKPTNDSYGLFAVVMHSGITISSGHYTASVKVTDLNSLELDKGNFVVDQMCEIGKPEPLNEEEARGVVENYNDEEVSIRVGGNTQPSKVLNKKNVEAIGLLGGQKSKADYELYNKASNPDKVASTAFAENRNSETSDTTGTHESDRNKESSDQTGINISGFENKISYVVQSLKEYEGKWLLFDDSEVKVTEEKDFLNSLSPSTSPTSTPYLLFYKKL
Sequence of Cytochrome P450 3A4 (Homo sapiens) (P08684 whole entry, looked up): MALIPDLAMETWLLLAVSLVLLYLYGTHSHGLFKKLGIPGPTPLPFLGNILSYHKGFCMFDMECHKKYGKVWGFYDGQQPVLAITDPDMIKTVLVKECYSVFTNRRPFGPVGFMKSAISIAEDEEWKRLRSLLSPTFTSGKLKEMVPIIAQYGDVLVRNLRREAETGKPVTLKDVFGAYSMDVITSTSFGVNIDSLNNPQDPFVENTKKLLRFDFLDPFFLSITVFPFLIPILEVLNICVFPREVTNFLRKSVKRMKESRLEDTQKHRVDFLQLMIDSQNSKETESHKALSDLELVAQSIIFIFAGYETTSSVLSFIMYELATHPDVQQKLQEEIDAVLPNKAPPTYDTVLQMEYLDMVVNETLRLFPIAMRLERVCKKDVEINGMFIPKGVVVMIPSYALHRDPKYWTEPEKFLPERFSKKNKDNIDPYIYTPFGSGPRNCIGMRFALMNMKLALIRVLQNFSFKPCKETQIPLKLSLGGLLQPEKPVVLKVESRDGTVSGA
Sequence of Lysosomal acid glucosylceramidase (Homo sapiens) (P04062 whole entry, looked up): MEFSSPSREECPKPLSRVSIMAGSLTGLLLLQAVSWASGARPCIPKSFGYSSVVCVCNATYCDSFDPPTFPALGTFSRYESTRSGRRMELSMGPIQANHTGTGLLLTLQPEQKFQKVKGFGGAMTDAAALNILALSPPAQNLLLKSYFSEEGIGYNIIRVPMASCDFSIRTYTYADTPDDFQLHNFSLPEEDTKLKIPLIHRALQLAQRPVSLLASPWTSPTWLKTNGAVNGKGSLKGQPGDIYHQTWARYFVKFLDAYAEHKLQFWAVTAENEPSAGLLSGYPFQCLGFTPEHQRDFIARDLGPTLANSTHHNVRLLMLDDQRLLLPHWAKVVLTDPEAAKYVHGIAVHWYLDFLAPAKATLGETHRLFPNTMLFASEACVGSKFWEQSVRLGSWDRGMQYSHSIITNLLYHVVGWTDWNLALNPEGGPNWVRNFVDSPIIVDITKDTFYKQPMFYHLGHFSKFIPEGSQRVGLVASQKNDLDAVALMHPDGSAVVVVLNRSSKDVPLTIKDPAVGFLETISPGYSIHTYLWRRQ
Sequence of Glucocorticoid receptor (Homo sapiens) (P04150 whole entry, looked up, the tested form may be a part): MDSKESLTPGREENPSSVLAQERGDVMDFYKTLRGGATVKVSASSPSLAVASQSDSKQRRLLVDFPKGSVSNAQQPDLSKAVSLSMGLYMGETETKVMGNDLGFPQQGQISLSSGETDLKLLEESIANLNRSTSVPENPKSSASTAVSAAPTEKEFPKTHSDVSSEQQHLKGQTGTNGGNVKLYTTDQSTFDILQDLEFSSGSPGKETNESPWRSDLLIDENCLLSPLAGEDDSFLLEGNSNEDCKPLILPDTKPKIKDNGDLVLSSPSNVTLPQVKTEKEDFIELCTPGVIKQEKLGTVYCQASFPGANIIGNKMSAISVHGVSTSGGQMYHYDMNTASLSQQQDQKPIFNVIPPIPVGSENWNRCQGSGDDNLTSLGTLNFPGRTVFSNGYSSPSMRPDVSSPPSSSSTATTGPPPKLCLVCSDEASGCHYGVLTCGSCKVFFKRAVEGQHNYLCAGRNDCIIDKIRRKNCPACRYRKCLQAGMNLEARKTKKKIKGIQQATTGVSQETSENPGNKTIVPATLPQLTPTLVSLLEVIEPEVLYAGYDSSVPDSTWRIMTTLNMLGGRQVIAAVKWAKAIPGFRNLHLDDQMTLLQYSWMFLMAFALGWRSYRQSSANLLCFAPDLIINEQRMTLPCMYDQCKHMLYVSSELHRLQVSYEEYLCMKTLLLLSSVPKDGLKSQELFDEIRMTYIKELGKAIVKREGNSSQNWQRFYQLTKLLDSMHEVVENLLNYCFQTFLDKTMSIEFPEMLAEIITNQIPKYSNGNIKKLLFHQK
Sequence of Cytochrome P450 2C9 (Homo sapiens) (P11712 whole entry, looked up): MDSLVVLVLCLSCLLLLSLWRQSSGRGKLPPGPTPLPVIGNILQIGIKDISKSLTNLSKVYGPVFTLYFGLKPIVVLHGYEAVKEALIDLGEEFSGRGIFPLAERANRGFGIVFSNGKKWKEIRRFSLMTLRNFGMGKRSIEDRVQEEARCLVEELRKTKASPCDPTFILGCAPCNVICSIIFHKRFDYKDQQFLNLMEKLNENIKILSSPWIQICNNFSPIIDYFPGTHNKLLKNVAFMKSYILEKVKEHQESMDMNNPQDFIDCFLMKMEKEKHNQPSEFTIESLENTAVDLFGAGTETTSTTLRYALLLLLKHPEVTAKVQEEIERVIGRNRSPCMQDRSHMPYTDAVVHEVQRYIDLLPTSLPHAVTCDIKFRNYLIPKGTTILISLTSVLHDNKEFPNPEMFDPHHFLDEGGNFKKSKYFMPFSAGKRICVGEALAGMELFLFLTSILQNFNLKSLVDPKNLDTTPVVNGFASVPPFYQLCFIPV

| SMILES | Potency [1] | activity change, negative = inhibition [2] | activity, negative = inhibition [3] | Potency [4] | Potency [5] | Potency [6] | Potency [7] | Potency [8] | Potency [9] | Potency [10] | Potency [11] | outcome [12] | activity change, negative = inhibition [13] | Potency [14] | Potency [15] | Potency [16] | Potency [17] | Potency [18] | Potency [19] | activation [20] |
| --- | --- | --- | --- | --- | --- | --- | --- | --- | --- | --- | --- | --- | --- | --- | --- | --- | --- | --- | --- | --- |
| COc1ccc(-c2nc3cnc(N(C)C)nc3n(Cc3ccc(F)cc3)c2=O)cc1 | > 11.4 µM | 102% [activator] (active) | 126% [activator] (active) | > 9.22 µM | > 46 µM | inactive | inactive | inactive | inactive | inactive | inactive | inactive |  |  |  |  |  |  |  |  |
| CN(C)c1ncnc2ccc(-c3ccc4c(c3)OCO4)cc12 | > 11.4 µM | -4.71% | 1.73% | > 46 µM | > 46 µM | inactive | inactive | 0.199 µM (active) | 0.158 µM (active) | 0.1 µM (active) | inactive | inactive |  |  |  |  |  |  |  |  |
| CN1CCN(c2ncc3nc(-c4cn(C)c5ccccc45)c(=O)n(-c4ccccc4)c3n2)CC1 |  | 20% | 4.99% | > 9.22 µM | > 46 µM | inactive | inactive | inactive | inactive | inactive |  | inactive | 2.43% | 15.8 µM (active) | inactive |  |  |  |  |  |
| COc1ccc(-c2nc3cnc(OCc4ccccc4)nc3n(CCC#N)c2=O)cc1 | > 11.4 µM |  |  | > 9.22 µM | > 46 µM | inactive | inactive | inactive | inactive | inactive | inactive | inactive |  |  |  |  |  |  |  |  |
| COc1ccc2[nH]cc(CCNc3ncncc3-c3cccc(NS(C)(=O)=O)c3)c2c1 |  | 15.3% | -18.7% | > 46 µM | > 46 µM | inactive | inactive | 25.1 µM (active) | 35.5 µM (active) | 10 µM (active) | inactive | inactive | -19.1% | 12.6 µM (active) | inactive | 0.398 µM (active) | 0.398 µM (active) | 3.16 µM (active) | 5.01 µM (active) |  |
| COc1ccc(CNc2ncncc2-c2ccc(C(=O)N(C)C)cc2)c(OC)c1 |  | 18.9% | -21% | > 46 µM | > 46 µM | inactive |  | inactive | inactive | inactive | inactive | inactive | -28.8% | 15.8 µM (active) | inactive |  | 0.501 µM (active) |  |  |  |
| COc1ccc(CNc2ccnc(-c3ccoc3)n2)c(OC)c1 | > 11.4 µM | 8.22% | 10.4% | > 46 µM | > 46 µM | inactive |  | inactive | inactive | inactive | inactive | inactive |  |  |  |  |  |  |  | 16.3% |

Source: PubChem BioAssay (NCATS)
